Vaccinia mCherry = vaccinia inhibition (mCherry reporter); Vaccinia virus mCherry reporter infection, fluorescence; Potency, µM (top dose mostly 36.5 µM), for inactives: at the highest dose activity change, negative = inhibition, actives largely listed as inhibitors; 310,000 tested, 0.63% active; AID 720579; calls by dose curve; tested in A549 cells; further: potency means the concentration at half of the fitted maximal effect; nearly all actives have a fitted effect of over 35% in size
HCMV antiviral = human cytomegalovirus inhibition | HFF cells, HCMV-luciferase reporter, 72 h; stronger effect = lower value | activity change, negative = inhibition, % at 57.5 µM | 410,000 tested, 4.5% active | AID 1259415; in the data active means activity change below about -60%; inconclusive means no clear call, values can overlap the other calls; inactive means above about -39%
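Screen run at 2 compound doses on HFFs infected with reporter HCMV, MOI 1 PFU/cell. Luciferase activity from cell lysates at 72 h post infection gave inhibition relative to buffer-only and Salinomycin wells.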
Vaccinia Venus = vaccinia inhibition (Venus reporter); Vaccinia virus Venus reporter expression, fluorescence; Potency, µM (doses to about 36.5 µM), for inactives: at the highest dose activity change, negative = inhibition, actives largely listed as inhibitors; 330,000 tested, 0.46% active; AID 720580; calls by dose curve; tested in A549 cells; further: potency means the concentration at half of the fitted maximal effect; nearly all actives have a fitted effect of over 30% in size
MARV entry inh = blocks Marburg virus binding to or entry into cells; Marburg virus pseudotyped entry inhibition, cell reporter; 300,000 tested, 1.8% active; AID 540276; Potency, µM (top dose mostly 37.8 µM), for inactives: at the top dose activity change, negative = inhibition, hits mostly inhibitors; calls by dose curve; tested in HEK293 cells; further: potency means the concentration at half of the fitted maximal effect
Lassa entry inh = inhibitors of Lassa virus binding or cell entry | Lassa virus pseudotype entry inhibition, cell reporter | Potency, µM (doses to about 37.9 µM), without a hit: at the highest dose activity change, negative = inhibition, hits mostly inhibitors | 300,000 tested, 1.2% active; calls by dose curve; tested in HEK293 cells; further: potency means the concentration at half of the fitted maximal effect; nearly all actives have a fitted effect of over 50% in size
FMDV antiviral = blocks foot and mouth disease virus; FMDV antiviral cell-based qHTS; Potency, µM (highest dose often 57.9 µM), inactives show at the highest dose activity change, negative = inhibition, hits mostly inhibitors; 410,000 tested, 1.2% active; AID 1159524; calls by dose curve; tested in HEK293T cells; further: read-out not given here; potency means the concentration at half of the fitted maximal effect; nearly all actives have a fitted effect of over 45% in size
* marks the source's active call; other numbers are inactive results; [ ] = dose if it differs, or a comment. This is a sample that favours compounds with a hit; in the whole collection about 6.5% have one here. On the % scale 0 is the no-effect control and ±100 the full control effect.

What do the screens show for `CCCSC(=S)c1c(C)[nH]n(-c2ccccc2)c1=O`?
Vaccinia mCherry: -15.7%; HCMV antiviral: -79.0*; Vaccinia Venus: inconclusive; MARV entry inh: inconclusive; Lassa entry inh: inconclusive; FMDV antiviral: 3.7%

What do the screens show for `CCC1CN(C(=O)N2CCC(C(=O)NCCc3ccc(OC)cc3OC)CC2)c2ccccc2O1` (centres undefined)?
HCMV antiviral: -20.8; FMDV antiviral: inconclusive

How did COc1ccc(NC(=O)CCC2CCCCC2)cc1S(=O)(=O)N1CCCCC1 do in these assays?
Vaccinia mCherry: inconclusive; HCMV antiviral: -81.6*; Vaccinia Venus: -25.1%; MARV entry inh: inconclusive; Lassa entry inh: inconclusive; FMDV antiviral: -12.2%

How did Cc1cc2oc(=O)c3c(c2cc1OC(=O)c1ccco1)CCCC3 do in these assays?
HCMV antiviral: -13.8; Vaccinia Venus: -9.0%; MARV entry inh: inconclusive; Lassa entry inh: -22.7%; FMDV antiviral: 0.0%

How did CCCOC(=O)c1c(C)oc2c1cc(NS(=O)(=O)c1ccc(OCC)cc1)c1ccccc12 do in these assays?
Vaccinia mCherry: inconclusive; HCMV antiviral: -96.1*; Vaccinia Venus: inconclusive; MARV entry inh: inconclusive; Lassa entry inh: inconclusive; FMDV antiviral: 7.4%

How did C[C@@H]1CN(Cc2ccc3c(c2)CN(Cc2coc4ccccc4c2=O)CCO3)C[C@H](C)O1 do in these assays?
Vaccinia mCherry: -17.5%; Vaccinia Venus: -19.4%; FMDV antiviral: 0.2%

Results for COc1ccc(S(=O)(=O)N(C)CC(=O)Nc2ccc(C)cc2)cc1OC ?
HCMV antiviral: 27.3; FMDV antiviral: -22.3%

Results for CCCCC/C=C\C\C=C/C=C/C=C/[C@@H](SCC(NC(C)=O)C(=O)O)[C@@H](O)CCCC(=O)O (some centres undefined) ?
Vaccinia mCherry: -22.2%[0.293 µM]; Vaccinia Venus: -16.5%[0.293 µM]; FMDV antiviral: -11.9%[0.463 µM]

How did CSc1nc2ccccc2nc1N(C)S(=O)(=O)c1ccc(C)cc1 do in these assays?
Vaccinia mCherry: inactive; HCMV antiviral: -66.1*; Vaccinia Venus: -7.1%; MARV entry inh: 15.3%[46.1 µM]; Lassa entry inh: -10.8%[46.1 µM]; FMDV antiviral: -18.4%

What do the screens show for `Cn1c(N)c(C(=O)CSc2nc3ccccc3c(=O)n2CCCN2CCOCC2)c(=O)n(C)c1=O`?
HCMV antiviral: -0.7; FMDV antiviral: 6.8%

What do the screens show for `O=C(CSc1ncnc2[nH]ncc12)Nc1nc(-c2ccc(F)c(F)c2)cs1`?
HCMV antiviral: -90.4*; MARV entry inh: inconclusive; Lassa entry inh: inconclusive; FMDV antiviral: 14.1µM*

How did Cc1ccc(CCNC(c2ccc(F)cc2)c2nnc(-c3ccccc3Cl)o2)cc1 (centres undefined) do in these assays?
Vaccinia mCherry: -6.5%; HCMV antiviral: 10.2; Vaccinia Venus: -5.2%; MARV entry inh: inconclusive; Lassa entry inh: inconclusive; FMDV antiviral: 2.4%

How did Cc1c2cnn(CC(=O)NCCc3ccccc3)c(=O)c2c(C)n1Cc1ccccc1 do in these assays?
Vaccinia mCherry: -10.5%; HCMV antiviral: -3.6; Vaccinia Venus: -6.9%; MARV entry inh: -4.3%[46.1 µM]; Lassa entry inh: inconclusive; FMDV antiviral: -19.1%

Results for CCO[C@@H]1C[C@@]1(C=C[C@@H](C)[C@H](OC)c1ccccc1Br)C(=O)OC ?
MARV entry inh: -13.6%[14.2 µM]

Results for Cc1cccc(CS(=O)(=O)c2ncc(Cl)c(C(=O)NCc3ccccc3)n2)c1 ?
Vaccinia mCherry: -18.2%[7.34 µM]; HCMV antiviral: -92.4*; Vaccinia Venus: -17.3%[7.34 µM]; MARV entry inh: 4.47µM*; Lassa entry inh: inconclusive; FMDV antiviral: 31.6µM*

What do the screens show for `C[C@@H]1C[C@H]2[C@@H]3CCC4=CC(=O)C=C[C@]4(C)[C@@]3(Cl)[C@@H](O)C[C@]2(C)[C@@]1(OC(=O)c1ccco1)C(=O)CCl`?
Vaccinia mCherry: inconclusive; HCMV antiviral: -73.5*; Vaccinia Venus: inconclusive; FMDV antiviral: inconclusive

What do the screens show for `O=C(Cn1c(=O)n(-c2ccccc2)c(=O)c2c3c(sc21)CCC3)c1ccc(Br)cc1`?
Vaccinia mCherry: inconclusive; HCMV antiviral: 8.4; Vaccinia Venus: 4.6%; MARV entry inh: inconclusive; Lassa entry inh: 7.2%[46.1 µM]; FMDV antiviral: 0.3%

Results for Cc1ccccc1-c1nc(CS(=O)(=O)CC(=O)N2CCN(c3ccccc3)CC2)c(C)o1 ?
Vaccinia mCherry: -21.4%; HCMV antiviral: -28.8; Vaccinia Venus: -17.8%; MARV entry inh: -13.9%[46.1 µM]; Lassa entry inh: -22.3%[46.1 µM]; FMDV antiviral: inconclusive

How did O=S(=O)(c1ccc(NC(=S)NN=Cc2ccccc2O)cc1)N1CCCCC1 do in these assays?
Vaccinia mCherry: 12.6µM*; HCMV antiviral: -61.2*; Vaccinia Venus: inconclusive; MARV entry inh: inconclusive; Lassa entry inh: 6.31µM*; FMDV antiviral: -23.6%

What do the screens show for `Cc1ccc(NS(=O)(=O)c2ccc(NC(=O)c3cccc(NC(=O)C(C)C)c3)cc2)cc1`?
HCMV antiviral: -34.3; Vaccinia Venus: inconclusive; MARV entry inh: 12.6µM*; Lassa entry inh: inconclusive; FMDV antiviral: inconclusive

Results for Cc1cc(C(=O)N/N=C2\CC(=O)c3ccccc32)c(C)n1-c1ccccc1 ?
Vaccinia mCherry: inconclusive; HCMV antiviral: 60.2; Vaccinia Venus: -6.6%; MARV entry inh: inconclusive; Lassa entry inh: inconclusive; FMDV antiviral: -3.9%

Results for CC(=O)NC1=C(N(C)C2CCS(=O)(=O)C2)C(=O)c2ccccc2C1=O (centres undefined) ?
Vaccinia mCherry: -10.5%; HCMV antiviral: -32.8; Vaccinia Venus: -1.2%; MARV entry inh: inconclusive; Lassa entry inh: 7.08µM*; FMDV antiviral: 12.6µM*

Results for Cc1cnc(CNc2nc(-c3ccccc3C(F)(F)F)nc3ccccc23)cn1 ?
FMDV antiviral: -10.7%

Results for CCN1CCN(C(c2cccs2)C(C)NC(=O)CC(C)C)CC1 (centres undefined) ?
Vaccinia mCherry: inactive; HCMV antiviral: 25.8; Vaccinia Venus: 0.0%; MARV entry inh: -22.0%; Lassa entry inh: 13.5%; FMDV antiviral: -5.5%

What do the screens show for `Fc1ccc(-n2ncc3c(Nc4cccc(Cl)c4)ncnc32)cc1`?
Vaccinia mCherry: -15.9%; HCMV antiviral: -65.6*; Vaccinia Venus: -13.6%; Lassa entry inh: 22.2%[46.1 µM]; FMDV antiviral: 22.0%

How did CCNc1nc(N)nc(-c2cc(Cl)ccc2O)n1 do in these assays?
Vaccinia mCherry: 10µM*; Vaccinia Venus: 10µM*; MARV entry inh: inconclusive; Lassa entry inh: inconclusive; FMDV antiviral: 14.8%

How did CCC(C)NC(=O)C1CCN(S(=O)(=O)c2cccnc2)CC1 (centres undefined) do in these assays?
HCMV antiviral: -75.9*; Vaccinia Venus: 12.9%; MARV entry inh: -5.1%; Lassa entry inh: 15.7%; FMDV antiviral: -19.2%

Results for CCc1ccc(NC(=O)N2CCN(Cc3cc(=O)n4nc(-c5ccccc5OC)sc4n3)CC2)cc1 ?
Vaccinia mCherry: -11.1%; HCMV antiviral: 9.3; Vaccinia Venus: -16.2%; Lassa entry inh: 2.7%[46.1 µM]; FMDV antiviral: -21.8%

Results for CC(C)(C)c1ccc(NC(=O)N2CCCN(c3ccc([N+](=O)[O-])cn3)CC2)cc1 ?
Vaccinia mCherry: inactive; HCMV antiviral: -73.0*; Vaccinia Venus: inconclusive; MARV entry inh: -20.7%[46.1 µM]; Lassa entry inh: inconclusive; FMDV antiviral: 31.6µM*

Screening data from PubChem BioAssay.
